How the values were obtained:
Assay in all cases: PBM binding z-score (relative to random genomic background probes); higher = stronger binding; sequences stand for … in GC…GCGATTGACAGCGTAGAATGAAGG
[1] = system: FXR:RXRa (NR concentration 270 nM, RXRa partner concentration 90 nM)
Method in brief: (§1)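 Scanned fluorescence from custom Agilent 4×180K protein-binding microarrays was regression-normalized. Binding z-scores use random background probes as reference. Ligand-free nuclear receptor dimers were incubated on the arrays for 1 h and detected with antibodies against each partner (one per run).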

[2] = system: LXRa:RXRa (NR concentration 270 nM, RXRa partner concentration 90 nM)
Method in brief: as §1

[3] = system: LXRa homodimer (NR concentration 270 nM)
Method in brief: as §1

[4] = system: LXRb:RXRa (NR concentration 270 nM, RXRa partner concentration 90 nM)
Method in brief: as §1

[5] = system: LXRb homodimer (NR concentration 270 nM)
Method in brief: as §1

[6] = system: PPARa:RXRa (NR concentration 270 nM, RXRa partner concentration 90 nM)
Method in brief: as §1

[7] = system: PPARg:RXRa (NR concentration 180 nM, RXRa partner concentration 90 nM)
Method in brief: as §1

[8] = system: PPARg:RXRa 270nM:90nM, anti-RXR (NR concentration 270 nM, RXRa partner concentration 90 nM)
Method in brief: as §1

[9] = system: PPARg:RXRa 30nM:10nM, anti-RXR (NR concentration 30 nM, RXRa partner concentration 10 nM)
Method in brief: as §1

[10] = system: PPARg:RXRa 90nM:30nM, anti-RXR (NR concentration 90 nM, RXRa partner concentration 30 nM)
Method in brief: as §1

[11] = system: PPARg:RXRa DBDmut IVT, anti-RXR (DBD mutation: RXRa K156A/R161A, NR concentration 270 nM, RXRa partner concentration 90 nM)
Method in brief: as §1

[12] = system: PPARg:RXRa IVT, anti-PPARg (NR concentration 270 nM, RXRa partner concentration 90 nM)
Method in brief: as §1

[13] = system: PPARg DBDmut:RXRa IVT, anti-PPARg (DBD mutation: PPARg1 K132A/R137A, NR concentration 270 nM, RXRa partner concentration 90 nM)
Method in brief: as §1

[14] = system: PPARg DBDmut IVT, anti-PPARg (DBD mutation: PPARg1 K132A/R137A, NR concentration 270 nM)
Method in brief: as §1

[15] = system: PPARg homodimer (NR concentration 180 nM)
Method in brief: as §1

[16] = system: PXR:RXRa (NR concentration 270 nM, RXRa partner concentration 90 nM)
Method in brief: as §1

[17] = system: PXR homodimer (NR concentration 270 nM)
Method in brief: as §1

[18] = system: RARa:RXR (NR concentration 270 nM, RXRa partner concentration 90 nM)
Method in brief: as §1

[19] = system: RARa homodimer (NR concentration 270 nM)
Method in brief: as §1

[20] = system: RARb:RXRa (NR concentration 270 nM, RXRa partner concentration 90 nM)
Method in brief: as §1

Sequence	PBM binding z-score [1]	PBM binding z-score [2]	PBM binding z-score [3]	PBM binding z-score [4]	PBM binding z-score [5]	PBM binding z-score [6]	PBM binding z-score [7]	PBM binding z-score [8]	PBM binding z-score [9]	PBM binding z-score [10]	PBM binding z-score [11]	PBM binding z-score [12]	PBM binding z-score [13]	PBM binding z-score [14]	PBM binding z-score [15]	PBM binding z-score [16]	PBM binding z-score [17]	PBM binding z-score [18]	PBM binding z-score [19]	PBM binding z-score [20]
GCAGACAGGTGAAGCGCAGGTAACTCAGGGTGGC	-0.663	-0.276	-0.718	-0.713	-1.29	-0.0823	0.129	-0.656	-1.07	-0.9	0.302	0.226	-0.748	-1.21	-0.277	-0.484	-0.646	-0.125	-1.03	0.497
TCGAGTAAGTTACCAATGGGGCATTCAGCTTTCT	-0.407	-0.177	-0.53	0.203	-0.792	0.13	-0.296	0.61	0.958	0.917	0.719	-0.101	-0.374	-1.05	-0.441	0.0133	-0.765	0.11	-0.447	-0.0716
CCTAGTTGGTCAAGGTGACACACGCTATAGGTAC	0.697	0.276	0.273	0.592	0.0749	1.33	1.71	1.93	0.466	1.32	1.63	3.11	0.179	0.257	1.46	0.478	0.557	1.28	1.57	1.86
AGAATGAGCTTACCAAAGATCAGGGAAACGCTTG	-0.649	-0.433	-0.203	-0.523	-0.394	-0.401	0.53	0.206	0.32	-0.0483	-0.815	-0.433	-0.258	-0.198	-0.572	-0.428	-0.462	-0.0887	-0.255	-0.501
AGTCAAAGTTCAGGACGCGGTAACGTAAAGCACG	3.88	3.44	1.09	1.68	0.0515	3.08	4.39	4.71	1.96	3.51	-0.435	1.23	-0.53	-0.304	1.62	2.37	0.876	2.21	0.353	4.19
CTTCCAAGGTCAAAGGTCAGTGAAGAGATGACGG	8.35	7.17	4.94	6.74	2.43	7.29	11.1	9.09	8.56	10.7	4.31	5.99	1.55	2.25	5.02	7.21	2.73	8.8	3.33	5.92
CCTTACGGGTCACTGACAGGTTCTAGCATTTGGA	4.75	3.1	0.00693	2.9	0.128	4.77	3.89	4.02	1.11	2.83	3.31	3.38	0.541	-0.487	1.98	2.71	-0.239	3.46	0.459	3.63
GCTGCTAGGGCAACTGATGGTCAGCTAAAGCTCG	-0.599	-0.0812	-0.858	-0.846	-0.673	-0.536	-0.394	-0.642	-1.04	-0.914	2.82	1.23	-0.683	-1.08	-0.93	-0.816	-0.96	-0.619	-1.23	1.56
TCTGCTAGTTCAACGATGGTCAGCTAATCTGCTA	0.141	0.175	-0.555	-0.303	-0.648	0.264	-0.456	0.558	1.26	0.99	0.463	-0.112	-0.479	-0.339	-1.27	0.51	-0.0476	0.475	-1.49	1.55
TCATATAGGTAAAAGGTGAAAGACGGTGTGGTAA	2.04	2.03	0.309	2.05	0.213	5.1	9.86	8.73	9.9	10.6	5.58	5.42	1.69	1.75	3.5	1.66	0.734	3.13	1.65	1.91
AGTCAAAGTTCAGGACGAGGTGACGTAAAGCACG	4.38	3.95	1.24	1.82	0.0614	3.67	4.83	5.11	2.14	4.25	-0.365	2.55	-0.0177	-0.0513	2.73	3.51	1.23	3.58	0.938	4.46
CAAACTAGATCACAGAGGTCAAAGTCCGTGCGTA	4.82	5.45	6.08	5.22	2.14	5.26	4.26	4.86	2.01	4.09	3.96	4.36	1	1.1	4.38	5.76	2.93	6.13	2.65	4.05
GCTGCTAGGTCGGGTTGGTCAGCTAACGGGTACG	-0.105	-0.0902	-0.312	-0.21	-0.573	-0.124	-0.576	-0.344	-0.825	-0.553	0.38	0.339	-1.51	-0.0499	-0.349	-0.0179	-0.16	-0.157	-1.16	1.16
CATACAGGGTCAGCTTGGCCAGAGTAGGGACGGC	4.12	2.73	-0.212	1.86	0.138	4.1	2.78	2.88	0.385	1.57	1.04	2.5	0.91	0.462	1.09	2.01	-0.3	2.93	0.544	3.99
CCTTACGGGTCACTGACAGGTTTTAGCATTTGGA	5.38	3.52	-0.116	3.31	0.045	5.09	4.18	4.36	1.27	3.04	3.46	3.56	0.228	0.218	2.26	2.98	-0.502	4.09	1.06	3.88
